This is an account of results in PubChem BioAssay (Tox21).

Structures are written as SMILES. Several values for one entry are separate records, joined by “and”; a condition that tells them apart may be missing. Equal entries are not always repeated. Results filed as inconclusive are left out. More than one record can exist for a structure, and the calls need not agree. Activity calls are given as the source filed them. Unless noted, calls follow the shape of the full dose curve.

Assay [1] is described as follows: Nuclear factor erythroid 2-related factor 2/antioxidant responsive element (Nrf2/ARE) small molecule agonists: qHTS cell viability counter screen in human keratinocytes (AID 1919968; active = well fitted curve in the direction sought with a large enough effect in the repeat runs; an effect the other way counts as inactive or inconclusive; also: nearly all actives have a fitted effect of over 55% in size). The gist of the method: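 Measured as CellTiter-Fluor fluorescence, this readout tracks cytotoxicity in the same wells as the ARE-luciferase screen. HaCaT reporter cells (1,500/well) received compounds after a 5 h pre-incubation and were exposed for 23 h.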
(In general: In qHTS, concentration-response curves come from the screen itself.)

Assay [2] is described as follows: Nuclear factor erythroid 2-related factor 2/antioxidant responsive element (Nrf2/ARE) small molecule agonists: luciferase reporter gene qHTS assay in human keratinocytes (AID 1919969). Also: nearly all actives have a fitted effect of over 35% in size. Also: potency is read from the fitted curve at half-maximal effect.
Assay [3] concerns the target Gonadotropin-releasing hormone receptor (Homo sapiens) (UniProt P30968). The experiment in a line: Human gonadotropin-releasing hormone receptor (GnRHR) small molecule agonists, calcium flux assay in GnRHR-HEK293 cells (AID 1920063). Also: nearly all actives have a fitted effect of over 35% in size. The gist of the method:
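Fluorescence kinetics (480 nm excitation, 540 nm emission; 3 min, 1 s steps) report calcium mobilisation in human GnRHR-HEK293 cells in agonist mode. Dye incubation: 1 h, 37 C.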
On the technique in general: A change in cytosolic calcium serves as a functional read-out for many receptors and channels.

In assay [4] the target is KiSS-1 receptor (Homo sapiens) (UniProt Q969F8). The assay can be described thus: Human kisspeptin (KISS1R) small molecule agonists, calcium flux assay in KISS1R-HEK293 cells (AID 1920064; active = well fitted curve in the direction sought with a large enough effect in the repeat runs; an effect the other way counts as inactive or inconclusive). The gist of the method:
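Measures KISS1R agonism through calcium-sensitive dye fluorescence in stably transfected HEK293 cells, read for 3 min after pin-tool compound delivery; 15-point titrations in triplicate.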

Assay [5] is described as follows: G protein-coupled receptor (GPCR) small molecule agonists, calcium flux assay: HEK293 wild type cell line counter screen (AID 1920065). The gist of the method: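 Readout: fluorescence at 480 nm excitation/540 nm emission, sampled at 1 s intervals for 3 min. Cells had been cultured 18 h, then dye-loaded 1 h at 37 C before compound or ATP addition.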
A short description of assay [6]: p53 small molecule agonists, cell-based qHTS assay with human liver microsomes (AID 1963577). The gist of the method:
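p53RE-bla reporter cells were pre-incubated 5 h at 37 C, then treated with compounds plus human liver microsomes (0.5 mg/mL final) and NADPH (0.5 mg/mL final) for 16 h at 37 C. Beta-lactamase activity was read by LiveBLAzer fluorescence after 2 h at room temperature.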

The nature of assay [7]: p53 small molecule agonists, cell-based qHTS assay with rat liver microsomes (AID 1963578). Summed up: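 p53RE-bla cells were exposed to compounds together with rat liver microsomes (0.5 mg/mL final) and NADPH (0.5 mg/mL final) for 16 h at 37 C, then read by LiveBLAzer beta-lactamase fluorescence after 2 h at room temperature.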
A short description of assay [8]: p53 small molecule agonists, cell-based qHTS assay with human liver microsomes: qHTS cell viability counter screen (AID 1963579). Also: nearly all actives have a fitted effect of over 45% in size. Also: potency is read from the fitted curve at half-maximal effect. The gist of the method: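 p53RE-bla cells (4,000/well) were pre-incubated 5 h at 37 C, then given compounds in DMSO plus human liver microsomes (0.5 mg/mL final) and NADPH (0.5 mg/mL final) for 16 h at 37 C. Viability was read by CellTiter-Glo luminescence.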

Assay [9] can be described thus: p53 small molecule agonists, cell-based qHTS assay with rat liver microsomes: qHTS cell viability counter screen (AID 1963580). Also: nearly all actives have a fitted effect of over 45% in size. Also: potency is read from the fitted curve at half-maximal effect. Summed up: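 Viability is assessed in parallel with the p53 reporter read: HCT-116 p53RE-bla cells receive compounds plus rat microsomes and NADPH (0.5 mg/mL final apiece), incubate 16 h at 37 C, and then CellTiter-Glo luminescence is recorded.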

Assay [10] is described as follows: p53 small molecule agonists, cell-based qHTS assay: qHTS cell viability counter screen (AID 1963581). Also: nearly all actives have a fitted effect of over 45% in size. The gist of the method:
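In the same plates used for the p53 bla reporter, HCT-116 cells given compounds for 16 h at 37 C received CellTiter-Glo; luminescence was recorded 30 min later at room temperature.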

The nature of assay [11]: p53 small molecule agonists, cell-based qHTS assay (AID 1963582; active = well fitted activation curve with a large enough effect in the signal ratio in the repeat runs, not every such curve was filed as active; the % refers to the signal ratio). The gist of the method: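 Compounds are pin-transferred in DMSO onto p53RE-bla cells and incubated 16 h at 37 C. The B/G FRET beta-lactamase substrate is then applied for 2 h at RT and fluorescence recorded.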
For assay [12], the target named is 5-hydroxytryptamine receptor 2A (Homo sapiens) (UniProt P28223). The assay can be described thus: 5-hydroxytryptamine receptor 2A (HTR2A) small molecule antagonists, cell-based qHTS assay (AID 1963586). Also: nearly all actives have a fitted effect of over 45% in size. The gist of the method:
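Antagonist-mode intracellular calcium assay: DOI (4 nM) added after 5 min compound pre-incubation at room temperature to dye-loaded HTR2A-CHO cells. Fluorescence followed for 3 min, sampled every second.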

For assay [13] the target is unchanged. The assay can be described thus: 5-hydroxytryptamine receptor 2A (HTR2A) small molecule agonists, cell-based qHTS assay (AID 1963587). Also: nearly all actives have a fitted effect of over 30% in size. The gist of the method:
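CHO cells stably expressing human HTR2A, plated 18 h, loaded with calcium dye 1 h at 37 C. Agonist mode: compounds added and intracellular calcium fluorescence recorded kinetically for 2 min at 1 sec intervals.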

Assay [14] has as its target Muscarinic acetylcholine receptor M1 (Homo sapiens) (UniProt P11229). The experiment in a line: Cholinergic receptor muscarinic 1 (CHRM1) small molecule antagonists, cell-based qHTS assay (AID 1963588). Also: nearly all actives have a fitted effect of over 40% in size. Also: potency is read from the fitted curve at half-maximal effect. The gist of the method: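 CHRM1-CHO calcium-flux assay, antagonist mode. Cells were seeded 18 h, dye-loaded 1 h at 37 C and given compound for 5 min at RT, then acetylcholine was added at 50nM. FDSS fluorescence was read 3 min; 15 concentrations, three runs.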

For assay [15] the target is unchanged. The experiment in a line: Cholinergic receptor muscarinic 1 (CHRM1) small molecule agonists, cell-based qHTS assay (AID 1963589). Also: nearly all actives have a fitted effect of over 35% in size. The gist of the method:
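Each compound was tested at 15 concentrations across three independent runs on dye-loaded CHO cells stably expressing human CHRM1, reading intracellular calcium fluorescence kinetically at 1 sec intervals.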

A short description of assay [16]: cAMP Responsive Elements (CRE) small molecule agonists, cell-based qHTS assay (AID 1963590). Summed up:
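Cell line: CRE-bla HEK 293T; medium DMEM/10% dialyzed FBS/0.1 mM NEAA/1 mM pyruvate/25 mM HEPES; 3 h compound exposure; beta-lactamase FRET readout after 2 h substrate loading at RT.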

Assay [17] is described as follows: cAMP Responsive Elements (CRE) small molecule antagonists, cell-based qHTS assay (AID 1963591; active = well fitted inhibition curve with a large enough effect in the signal ratio in the repeat runs, not every such curve was filed as active; the % refers to the signal ratio). Summed up:
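Inhibition of NKH477-driven (0.25 uM final) CRE-beta-lactamase signal in HEK293T cells, 3 h compound exposure at 37 °C, detected by FRET substrate fluorescence.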

The target of assay [18] is Beta-2 adrenergic receptor (Homo sapiens) (UniProt P07550). The experiment in a line: Adrenergic beta2 receptor (ADRB2) small molecule antagonists, cell-based qHTS assay (AID 1963592). Also: series mostly up to about 92 µM; nearly all actives have a fitted effect of over 50% in size. The gist of the method:
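Cells (CHO, stable ADRB2 overexpression) incubated 18-20hr at 37C; compounds added from DMSO; agonist mix (1nM isoproterenol, 100uM IBMX, 25uM Ro-20-1724) added; 0.5hr RT; d2-cAMP and anti-cAMP-cryptate added; 1hr RT; 665/615 nm read.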

In assay [19] the target is D(2) dopamine receptor (Homo sapiens) (UniProt P14416). The assay can be described thus: Dopamine D2 receptor (DRD2) small molecule agonists, cell-based qHTS assay (AID 1963594). Also: nearly all actives have a fitted effect of over 35% in size. The gist of the method:
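HEK293 cells stably expressing human DRD2, pre-treated with PDE inhibitor Ro20-1724 (0.1 mM final) and compound 10 min at room temperature, then stimulated with NKH477 (200nM […]) for 30 min. cAMP read by HTRF (665/620 nm).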

For assay [20] the target is unchanged. The assay can be described thus: Dopamine D2 receptor (DRD2) small molecule antagonists, cell-based qHTS assay (AID 1963595; active = well fitted inhibition curve with a large enough effect in the signal ratio in the repeat runs, with a control signal flat; the % refers to the signal ratio). Summed up: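 HEK293 cells stably expressing DRD2 were preincubated with 0.1 mM Ro20-1724, then with compound for 10 min at room temperature. Cells were stimulated with 200 nM NKH477 plus 12 nM quinpirole for 30 min, and cAMP was read by HTRF.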
% is scaled to controls: 0 for no effect and ±100 for the full control effect.

Sequence of Muscarinic acetylcholine receptor M1 (Homo sapiens) (P11229 whole entry, looked up): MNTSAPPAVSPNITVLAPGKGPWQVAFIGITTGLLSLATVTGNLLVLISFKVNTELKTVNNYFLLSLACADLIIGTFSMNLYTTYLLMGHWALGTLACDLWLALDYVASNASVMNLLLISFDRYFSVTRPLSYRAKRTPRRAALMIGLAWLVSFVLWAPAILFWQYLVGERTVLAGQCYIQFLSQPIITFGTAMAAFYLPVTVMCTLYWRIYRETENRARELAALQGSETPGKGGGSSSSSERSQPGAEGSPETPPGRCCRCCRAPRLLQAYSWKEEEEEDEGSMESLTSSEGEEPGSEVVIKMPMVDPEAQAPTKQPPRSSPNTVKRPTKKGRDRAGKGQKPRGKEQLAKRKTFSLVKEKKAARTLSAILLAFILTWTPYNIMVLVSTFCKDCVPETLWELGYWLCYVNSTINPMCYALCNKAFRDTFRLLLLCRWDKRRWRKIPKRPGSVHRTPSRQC
Sequence of D(2) dopamine receptor (Homo sapiens) (P14416 whole entry, looked up): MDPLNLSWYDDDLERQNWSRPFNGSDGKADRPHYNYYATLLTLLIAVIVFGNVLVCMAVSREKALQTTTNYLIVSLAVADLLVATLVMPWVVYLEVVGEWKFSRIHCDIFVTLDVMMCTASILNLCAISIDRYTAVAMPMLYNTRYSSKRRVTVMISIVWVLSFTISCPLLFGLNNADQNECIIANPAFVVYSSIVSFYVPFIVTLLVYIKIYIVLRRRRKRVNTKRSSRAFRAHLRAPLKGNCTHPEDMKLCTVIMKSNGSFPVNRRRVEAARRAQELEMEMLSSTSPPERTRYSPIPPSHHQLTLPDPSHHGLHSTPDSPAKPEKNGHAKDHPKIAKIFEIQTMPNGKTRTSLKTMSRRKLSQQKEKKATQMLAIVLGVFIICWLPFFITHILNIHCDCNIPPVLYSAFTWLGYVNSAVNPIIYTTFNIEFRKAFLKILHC
Sequence of 5-hydroxytryptamine receptor 2A (Homo sapiens) (P28223 whole entry, looked up): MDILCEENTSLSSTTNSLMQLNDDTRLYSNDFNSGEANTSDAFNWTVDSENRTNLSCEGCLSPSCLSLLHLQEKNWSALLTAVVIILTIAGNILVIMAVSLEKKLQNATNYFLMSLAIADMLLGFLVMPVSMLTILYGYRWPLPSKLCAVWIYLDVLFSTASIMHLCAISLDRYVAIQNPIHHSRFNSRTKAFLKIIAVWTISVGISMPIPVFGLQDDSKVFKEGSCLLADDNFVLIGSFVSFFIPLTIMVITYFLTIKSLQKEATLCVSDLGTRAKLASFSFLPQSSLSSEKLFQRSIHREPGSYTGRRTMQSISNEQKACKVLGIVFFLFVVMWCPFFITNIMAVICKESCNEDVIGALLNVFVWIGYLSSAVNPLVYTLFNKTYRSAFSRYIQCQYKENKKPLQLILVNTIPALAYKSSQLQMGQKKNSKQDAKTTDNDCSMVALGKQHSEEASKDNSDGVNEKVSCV
Sequence of Gonadotropin-releasing hormone receptor (Homo sapiens) (P30968 whole entry, looked up): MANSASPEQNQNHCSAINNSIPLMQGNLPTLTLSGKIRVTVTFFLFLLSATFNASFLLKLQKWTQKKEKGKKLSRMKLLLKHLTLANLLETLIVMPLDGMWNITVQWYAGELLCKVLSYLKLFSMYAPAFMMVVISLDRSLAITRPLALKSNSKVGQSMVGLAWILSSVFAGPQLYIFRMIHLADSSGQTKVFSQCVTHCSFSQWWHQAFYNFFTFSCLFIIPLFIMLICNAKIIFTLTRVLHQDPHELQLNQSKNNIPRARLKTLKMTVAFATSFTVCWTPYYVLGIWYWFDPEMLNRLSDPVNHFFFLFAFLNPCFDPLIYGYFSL
Sequence of KiSS-1 receptor (Homo sapiens) (Q969F8 whole entry, looked up): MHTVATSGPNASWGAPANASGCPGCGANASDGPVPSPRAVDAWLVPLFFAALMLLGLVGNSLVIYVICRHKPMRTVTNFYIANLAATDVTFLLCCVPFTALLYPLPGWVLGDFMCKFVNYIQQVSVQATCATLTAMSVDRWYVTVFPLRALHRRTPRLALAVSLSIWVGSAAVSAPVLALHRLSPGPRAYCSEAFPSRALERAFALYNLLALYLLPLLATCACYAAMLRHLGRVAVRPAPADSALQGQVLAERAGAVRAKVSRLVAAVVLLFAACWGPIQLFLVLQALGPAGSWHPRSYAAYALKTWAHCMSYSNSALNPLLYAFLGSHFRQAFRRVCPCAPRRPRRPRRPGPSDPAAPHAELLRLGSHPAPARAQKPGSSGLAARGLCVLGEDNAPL
Sequence of Beta-2 adrenergic receptor (Homo sapiens) (P07550 whole entry, looked up): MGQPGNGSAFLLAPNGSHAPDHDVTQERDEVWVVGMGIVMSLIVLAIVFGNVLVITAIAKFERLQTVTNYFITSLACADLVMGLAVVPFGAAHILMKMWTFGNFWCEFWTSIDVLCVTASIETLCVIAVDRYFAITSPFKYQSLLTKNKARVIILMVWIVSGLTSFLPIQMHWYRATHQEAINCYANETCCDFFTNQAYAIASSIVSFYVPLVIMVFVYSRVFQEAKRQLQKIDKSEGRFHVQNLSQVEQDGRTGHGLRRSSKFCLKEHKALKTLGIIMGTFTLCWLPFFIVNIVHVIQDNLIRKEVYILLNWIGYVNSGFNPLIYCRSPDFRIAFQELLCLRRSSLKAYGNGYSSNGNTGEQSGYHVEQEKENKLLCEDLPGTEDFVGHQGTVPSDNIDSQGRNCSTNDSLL

In the case of `CCCCCC(C)=O`, the Potency entry in [1], in [3], in assay [4], in assay [5], in assay [6] and in [7] was “inactive” throughout. Further, the Potency result in assay [10], in [11], in assay [12], in assay [13], in [14] and in assay [15] was “inactive” throughout. In addition, the Potency entry in assay [16], in assay [17], in assay [18] and in assay [19] was “inactive” each time. In addition, the Potency entry in [2] is “inactive and 27.3 µM (active)”; in [8], “inactive and 12.9 µM (active)”; in [9] it was “inactive and 28.9 µM (active)”.
With `C[Si](C)=O`, the activity change, negative = cytotoxicity was 4.07% [at 8.39 µM] (inactive) in assay [1], 7.59% [at 5.99 µM] (inactive) in [8], 11.3% [at 5.99 µM] (inactive) in [9] and 1.47% [at 5.99 µM] (inactive) in assay [10]. In addition, the activity, positive = activation in assay [2] is -5.78% [at 8.39 µM] (inactive). For the same compound, the activity change in assay [3] is -0.63% [at 5.22 µM, stronger effect = higher value] (inactive). The activation in [4] is -1.56% [at 6.97 µM] (inactive); in assay [5], 0.129% [at 5.23 µM] (inactive); in assay [6], 3.5% [at 5.99 µM] (inactive); in assay [7] it was 0.12% [at 5.99 µM] (inactive); in assay [11], -0.704% [at 5.99 µM] (inactive); in assay [13], 3.07% [at 7.02 µM] (inactive). For the same compound, the values for the activation in [15], in assay [16] and in assay [19] were 0.243% [at 6.97 µM] (inactive), 0.463% [at 8.39 µM] (inactive) and 4.84% [at 8.39 µM] (inactive), respectively. Moreover, the activity, negative = inhibition in assay [12] was 1.83% [at 5.62 µM] (inactive); in [14], -3.21% [at 5.58 µM] (inactive). Further, the activity change, negative = inhibition in [17] is -3.7% [at 8.39 µM] (inactive); in assay [18], -1.43% [at 8.39 µM] (inactive); in [20], 6.58% [at 8.38 µM] (inactive).
Turning to `O=C[O][Al]([O]C=O)[O]C=O`, the Potency result in assay [1], in [2], in assay [3], in [4], in [5] and in assay [6] was “inactive” in each case. For the same compound, the Potency result in [7], in assay [8], in assay [9], in [10], in assay [11] and in assay [12] was “inactive” each time. Moreover, the Potency result in [13], in assay [14], in assay [15], in assay [16], in assay [17] and in assay [18] was “inactive” throughout. Further, the Potency entry in [20] was “inactive”.
Regarding `CCC(C)(C)CC`, the Potency result in [1], in [2], in assay [3], in assay [4], in [5] and in [6] was “inactive” in each case. Besides, the Potency entry in assay [7], in assay [8], in assay [9], in [10], in assay [11] and in assay [12] was “inactive” in each case. The Potency entry in assay [13], in assay [14], in assay [15], in [16], in assay [17] and in assay [18] was “inactive” in each case. For the same compound, the Potency result in assay [19] and in assay [20] was “inactive” throughout.
On to `CCCCCCCCCCCC[N+](C)(C)CCCS(=O)(=O)[O-]`, for which the Potency result in assay [1], in assay [2], in assay [3], in assay [4], in [5] and in assay [6] was “inactive” in each case. Besides, the Potency entry in [7], in [8], in [9], in assay [10], in assay [11] and in [12] was “inactive” throughout. Moreover, the Potency result in [13], in [15], in assay [16], in assay [17], in [18] and in assay [19] was “inactive” each time. Moreover, the Potency result in assay [20] is “inactive”. Moreover, in assay [14], the Potency was 33.8 µM (active).
Consider `O=C(C(=O)c1ccco1)c1ccco1`, for which the Potency result in assay [1], in assay [2], in [3], in [4], in assay [5] and in assay [6] was “inactive” in each case. Besides, the Potency entry in assay [7], in assay [8], in assay [9], in assay [10], in assay [11] and in [12] was “inactive” throughout. Also, the Potency entry in assay [13], in assay [14], in assay [15], in assay [16], in assay [17] and in assay [18] was “inactive” throughout. In addition, the Potency result in assay [19] was “inactive”.
Take `O=S(O)CO`: the Potency entry in assay [1], in [2], in assay [3], in assay [4], in assay [5] and in [6] was “inactive” in each case. Further, the Potency result in assay [7], in assay [8], in assay [9], in assay [10], in [11] and in assay [12] was “inactive” each time. Also, the Potency result in assay [13], in assay [14], in assay [15], in assay [16], in assay [17] and in assay [18] was “inactive” throughout. Also, in assay [20], the Potency entry is “inactive”.
